Survival data for 67 molecules are collected here from PubChem BioAssay AID463173 (ICCB-Longwood Screening Facility, Harvard Medical School, 2010).

The whole screen tested about 52,000 compounds, of which about 1,700 (3.3%) were called active. Many of the other results were omitted from the sample, so actives are more common in it than they were. Values without a mark were called inactive. Cut-off read from the data, not from the text of the source: active = survival mostly below about 52% (no sharp cut-off); inactive = mostly above about 56%.

The test system of this experiment is Wild type. Description: growth inhibition of S. aureus wild type versus tarO mutant, primary screen, teichoic acid synthesis inhibitors, RN4220, OD600 (AID 463173). The settings on record: S. aureus RN4220 wild type/DeltatarO growth, OD600, 18 h, stronger effect = lower value, screened at 18.75 µg/mL (by protocol).
Consider `Cc1ccc(S(=O)(=O)C2(C(=O)Nc3ccc(C(C)C)cc3)CC2)cc1`, for which the survival was 64%. Consider `O=C(CN1C(=O)COc2ccc(S(=O)(=O)N3CCOCC3)cc21)N1CCN(c2ccccc2F)CC1`, for which the survival was 100%. The value for `CCc1ccccc1NC(=O)CSc1nnc2ccc3ccccc3n12` was 80%; that for `CCOc1ccc(-n2c(=O)c3c(C)c(C)sc3n(CC(=O)C(C)(C)C)c2=O)cc1` was 125%. On to `CCOC(=O)c1noc2ncnc(N3CCN(c4cccc(Cl)c4)CC3)c12`, for which the survival is 75%.

For `Cc1cc(NC(=O)c2cccnc2)cc(-c2nc3cc(Cl)ccc3o2)c1O`, the survival was 157%.

For the molecule `Cc1ccccc1Cn1cnc2ccccc21`, the survival is 116%. With `COc1ccc(-c2cn3nc(N4CCC(C(=O)Nc5ccc(Cl)cc5C)CC4)sc3n2)cc1`, the survival is 78%. `CCc1ccccc1NC(=O)C(CC)Oc1ccccc1-c1nnc(-c2ccccc2)o1` (configuration not stated): the survival was 0% (active). For `O=C(NC1CC2CCCC(C1)N2CC(=O)N1CCCc2ccccc21)c1ccccc1` (configuration not stated), the survival is 97%. The figure for `O=S(=O)(c1cc(Cl)ccc1Cl)N1CCCC1` is 78%. For `COc1ccc(CNC(=O)Cn2nc3c(cc2=O)CCCC3)cc1`, the survival was 64%. The figure for `CCOc1ccc(/C=C/C(=O)Nc2sc3c(c2C(=O)OC)C(C(=O)OC)CC3)cc1` (configuration not stated) is 75%; for `Cc1cccc(CCn2c(=O)c3ccccc3n(Cc3ccccc3C)c2=O)c1` it is 59%.

Consider `COc1ccc(-c2cc(C(=O)Oc3ccc(C)c(C)c3)c3ccccc3n2)cc1`, for which the survival is 30%. In the case of `COc1cccc(N2CCN(S(=O)(=O)c3ccc(-c4ccno4)cc3OC)CC2)c1`, the survival was 57%. Turning to `COc1ccc(Br)cc1S(=O)(=O)Nc1cc(-c2cn3ccccc3n2)ccc1C`, the survival was 63%.

For the molecule `O=C(CC1N=C2c3ccccc3N=C(SCC(=O)Nc3ccc(F)cc3)N2C1=O)NCc1ccc2c(c1)OCO2` (configuration not stated), the survival is 80%.

With `CCn1cc(C(=O)NCCCOC(C)C)c(=O)c2cc(S(=O)(=O)N3CCOCC3)ccc21`, the survival was 131%.

Regarding `CCOc1cc(C2NC(=O)c3c(sc4c3CCN(C)C4)N2)ccc1OC(=O)c1ccc(Br)cc1` (configuration not stated), the survival is 71%. The figure for `CCc1ccccc1Nc1nc2ccccc2n2cnnc12` is 147%. As for `COc1ccc(NC(=O)C(Cc2ccccc2)n2cccc2)cc1OC` (configuration not stated), the survival is 82%. The figure for `COC(=O)C1=C(c2ccccc2)c2ccccc2S(=O)(=O)N1CC(=O)Nc1cc(C)ccc1C` is 77%; for `COc1ccccc1-c1ccnc2c(-c3ccc(Br)cc3)c(C)nn12` it is 77%. `COc1ccc(OC)c(CNCc2c(C(=O)O)n(Cc3cccc(F)c3)c3cc(OC)ccc23)c1`: the survival is -3% (active). The figure for `Cc1ccc(C)c(C(=O)COC(=O)CCCC(=O)Nc2cc(C(F)(F)F)ccc2Cl)c1` is 45%; for `COc1cc(Cl)c(C)cc1NC(=O)c1nn(C)c2c1CSc1ccccc1-2` it is 85%; for `CN(CCCNC(=O)c1cc2c(Cl)nc3ccccc3c2s1)Cc1ccccc1` it is 45%. The value for `CC(C)c1ccccc1NC(=O)Cn1cnc2c1c(=O)n(C)c(=O)n2C` was 93%; that for `Cc1ccc(C(=O)Nc2c(C)nc3ccccn3c2=O)cc1` was 88%; that for `O=C1CC(=O)SC(c2ccccc2)=N1` was 105%.

For `CCOC(=O)C(Cc1c[nH]c2ccccc12)NC(=O)COc1ccc(Cl)c(C)c1` (configuration not stated), the survival is 8% (active). The figure for `Cc1ccc(NC(=O)c2ccc(CN3CC(=O)N4CCCCC4C3=O)cc2)cc1` (configuration not stated) is -6% (active); for `Cc1ccc2oc(-c3cc(NC(=O)Cc4ccccc4)ccc3Cl)nc2c1` it is 70%. The figure for `COc1ccc(-c2cc(C)no2)cc1S(=O)(=O)N1CCOc2ccccc21` is 80%. Regarding `O=C1CC(c2nc3ccccc3n2CCC2CCCCC2)CN1c1ccccc1Cl` (configuration not stated), the survival is 32% (active). For the molecule `Cc1ccc(NC(=O)Cn2c(=O)n(Cc3ccco3)c(=O)c3sc4ccccc4c32)cc1C`, the survival is 126%. The figure for `Cc1ccc(CSc2ccc3nnc(CCNS(=O)(=O)c4ccc(C)cc4)n3n2)cc1` is 82%; for `CCCN(CCC)C(=O)CSc1nnc2cc(C)c3ccccc3n12` it is 84%. The value for `COC(=O)c1ccc(CSc2nc3c([nH]c4ccccc43)c(=O)n2-c2cccc(Cl)c2)o1` was 71%; that for `COc1ccc(C2c3c(-c4ccc(F)cc4)n[nH]c3C(=O)N2c2ccccc2)cc1OC` (configuration not stated) was 134%. On to `O=C(NCc1ccccc1)c1cc2ccc3cccnc3c2[nH]1`, for which the survival is 73%.

Consider `CC(C)OCCCNC(=O)c1ccc(Cn2c(=O)c3cccn3c3cccnc32)cc1`, for which the survival is 111%. Turning to `Cc1ccc(CCNC(=O)CCSCc2ccccc2F)cc1`, the survival was -6% (active). With `CCOC(=O)C1CCCN(C(=O)c2ccc(-n3ccc4ccccc43)s2)C1` (configuration not stated), the survival was -3% (active). With `COc1ccc(-c2cn3nc(N4CCCC(C(=O)Nc5ccccc5OC)C4)sc3n2)cc1` (configuration not stated), the survival is 135%. The value for `Cc1ccc2c(c1)N(C(=O)c1ccc(F)cc1)C(C)(C)CC2(C)c1ccccc1` (configuration not stated) was 43%; that for `Cc1ccc(O)c(C2=Nc3ccccc3N=C(c3cccc(F)c3)C2)c1` was 139%. The figure for `Cc1nn(CC(=O)NCc2cccc(F)c2)c(=O)c2c(C)n(-c3ccc(Cl)cc3)nc12` is 75%; for `Cc1oc(-c2ccc(Cl)cc2)nc1CN1CCCC(C(=O)NCCc2ccc(Cl)cc2)C1` (configuration not stated) it is 86%; for `Cc1ccc(CNC(=O)Cn2ncc3c([nH]c4ccc(C)cc43)c2=O)cc1` it is 79%. The value for `O=C1C(=O)N(C2CCN(C(=O)c3cccc(Cl)c3)CC2)CCN1Cc1ccc(F)cc1` was 77%. As for `N#Cc1c(NC(=O)CN2CCCCC2)sc2c1CCC2`, the survival was 109%. The value for `CCOC(=O)C1CCCN(C(=O)c2ccc(OCC)cc2)C1` (configuration not stated) was 117%; that for `COc1ccccc1/C=C/c1nc2ccccc2n1C(C)C` was 2% (active); that for `Cc1cc(C)cc(NC(=O)COc2cccc3c(=O)n(C)ccc23)c1` was 72%.

For the molecule `O=C(Nc1ccc(OCc2cc(=O)n3c4c(sc3n2)CCCC4)cc1)c1cccc(F)c1`, the survival is 78%. For the molecule `CC(C)COc1ccc(C(=O)N2CCC(c3nc4ccccc4s3)CC2)cc1`, the survival is 42%. `COc1ccc(-c2nn(-c3ccccc3)cc2C(=O)Nc2ccccc2OC)cc1`: the survival is 3% (active). With `CCc1nn2c(=O)cc(COC(=O)C3CCCCC3)nc2s1`, the survival is 72%.

As to `CCOC(=O)c1sc(NC(=O)c2cc3nc(-c4ccccc4)cc(C(F)(F)F)n3n2)c(C(=O)OCC)c1C`, the survival was 63%. With `Cc1cccc(-c2noc(CN(C(=O)c3ccc(C)c(C)c3)C(C)C)n2)c1`, the survival was 0% (active). For the molecule `CCc1ccc(-c2nc3cc(NC(=O)c4cc5ccccc5cc4OC)ccc3o2)cc1`, the survival is 14% (active). For `Fc1ccc(-c2ccc(NCc3ccccc3)nn2)cc1`, the survival was 119%. The value for `O=C(NC1CC(=O)N(c2ccccc2)C1)c1ccc(S(=O)(=O)N2CCCC2)cc1` (configuration not stated) was 133%; that for `O=C(Nc1cccc(OCc2cc(=O)n3ccccc3n2)c1)Nc1cccc(C(F)(F)F)c1` was -6% (active); that for `O=C(CC1(O)C(=O)N(CCc2ccccc2)c2ccc(Br)cc21)c1ccccc1O` (configuration not stated) was 6% (active).
